Measurements taken from PubChem BioAssay AID651658 (Broad Institute, 2012).
Where “and” joins values, the source holds several entries; their conditions need not be identical. Equal values may be shown once. In all, about 340,000 compounds went through this assay and about 5,100 (1.5%) were called active. For the sample, actives were picked, then their nearest neighbours and some compounds at random. Unmarked numbers belong to inactive results.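 The calls were made as follows: active = mean Tm shift, scaled 0 neutral to 100 positive control, at about 1.3% or above, every replicate too (limit read from the data); inconclusive = no clear call, values can overlap the other calls; inactive = the rest.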

Target: Fibroblast growth factor 22 (Homo sapiens) (UniProt Q9HCT0)
Experiment: binders of human FGF22 protein, primary screen, FGF22 synaptogenesis inhibitor project, biophysical, thermal shift, single point (AID 651658)
Conditions: recombinant FGF22 thermal shift, SYPRO orange fluorescence; at 9.99 µM; stronger effect = higher value; percent of sucrose octasulfate shift, DMSO zero

Sequence of Fibroblast growth factor 22 (Homo sapiens) (Q9HCT0 whole entry, looked up): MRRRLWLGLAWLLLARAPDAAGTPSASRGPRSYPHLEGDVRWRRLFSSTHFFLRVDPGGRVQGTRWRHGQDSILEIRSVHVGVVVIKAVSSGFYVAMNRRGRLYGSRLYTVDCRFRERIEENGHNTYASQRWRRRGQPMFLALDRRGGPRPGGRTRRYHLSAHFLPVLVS

| SMILES | activity (Tm shift, normalised) |
| --- | --- |
| Cc1cnc(C(=O)OCC(=O)NCCCc2ccccc2)cn1 | 0.133% |
| CO[C@@H]1CN(C)C(=O)c2cc(NC(=O)C3CCCC3)ccc2OC[C@@H](C)N(C(=O)Nc2ccc(C(F)(F)F)cc2)C[C@H]1C | -0.774% |
| COc1ccccc1C(=O)Nn1c(-c2cccs2)nc2ccccc2c1=O | 43.8% (active) |
| C[C@H]1CN([C@@H](C)CO)C(=O)Cc2cc(NC(=O)Cc3cn(C)c4ccccc34)ccc2O[C@@H]1CN(C)Cc1ccccc1 | 1.38% (active) |
| C[C@H](CO)N1C[C@H](C)[C@H](CN(C)C)Oc2ncc(-c3ccncc3)cc2C1=O | -0.058% |
| CN(CC(=O)Nc1cccc(F)c1)C(=O)CC1CCCC1 | 0.042% |
| NC(=O)Nc1ccc(C(=O)OCC(=O)NC2CCCc3ccccc32)cc1 (stereo unspecified) | 43% (active) |
| CCc1nc2ccccc2c(C(=O)NCc2ccc(OC)cc2)c1C | 43.4% (active) |
| CNC(=O)C[C@H]1C(=O)N(c2ccc(OC)cc2)C[C@@H]1Cc1ccccc1 | 43.3% (active) |
| C[C@@H]1CCCCO[C@@H](CN(C)S(=O)(=O)c2ccccc2)[C@H](C)CN([C@H](C)CO)C(=O)c2cc(NC(=O)Nc3ccc4c(c3)OCO4)ccc2O1 | -0.98% |
| CO[C@@H]1CN(C)C(=O)c2ccc(NC(=O)Nc3c(C)noc3C)cc2OC[C@H](C)N(CC2CC2)C[C@H]1C | 0.073% |
| CN1C(=O)c2cc(NC(=O)c3cccc(F)c3)ccc2OC[C@@H]2O[C@@H](CC(=O)NCC3CCCCC3)CC[C@H]21 | -0.226% and -0.131% |
| C[C@@H]1CCCCO[C@@H](CN(C)C(=O)NC2CCCCC2)[C@H](C)CN([C@H](C)CO)C(=O)c2cc(NS(=O)(=O)c3ccc(Cl)cc3)ccc2O1 | 0.906% |
| COc1cccc(C(=O)n2ccc(-c3cccs3)n2)c1 | -0.099% |
| O=C(C[C@@H]1C[C@H]2c3cc(NC(=O)Nc4ccccc4F)ccc3O[C@H]2[C@@H](CO)O1)NC1CCCCC1 | 0.159% |
| CCC(=O)Nc1ccc2c(c1)OC[C@H](C)N(C(=O)Cc1cccnc1)C[C@@H](C)[C@@H](OC)CN(C)C2=O | -0.218% |
| CCCOc1ccc(-c2c(C(=O)N/N=C/c3ccco3)nnn2-c2nonc2N)cc1 | -0.098% |
| COc1ccccc1C#Cc1cnc2c(c1)C(=O)N([C@H](C)CO)C[C@H](C)[C@H](CN(C)S(=O)(=O)c1cn(C)cn1)O2 | 0.666% |

| SMILES | activity (Tm shift, normalised) |
| --- | --- |
| COc1ccc(-c2cc(=O)oc3cc(OCC(=O)N[C@@H](Cc4c[nH]c5ccccc45)C(=O)O)ccc23)cc1 | 2.9% (active) |
| C[C@H]1CCCCO[C@@H](CN(C)C(=O)Cc2ccccc2)[C@@H](C)CN([C@@H](C)CO)C(=O)c2cc(NC(=O)c3ccccc3)ccc2O1 | -0.058% |
| Cn1c2c(c(=O)n(C)c1=O)C(c1cccc(F)c1)C(C#N)=C(N)O2 (stereo unspecified) | -0.167% |
| O=C(C[C@H]1C[C@H]2c3cc(NC(=O)Nc4ccc(C(F)(F)F)cc4)ccc3O[C@H]2[C@@H](CO)O1)NCCc1ccccc1 | 0.15% |
| Cc1ccn2c(=O)c(NC(=O)c3cccc4ccccc34)c(C)nc2c1 | -0.089% |
| CCCNC(=O)N(C)C[C@H]1Oc2ncc(-c3ccccc3F)cc2C(=O)N([C@@H](C)CO)C[C@H]1C | 0.186% |
| COc1cccc(S(=O)(=O)N2C[C@@H](O)COC[C@@H]3O[C@H](CC(=O)Nc4ccccc4)CC[C@H]32)c1 | -0.453% |
| CC(=O)C12CC(C)=C(C)CC1CC1C3CCC4=CC(=O)CCC4(C)C3CCC12C (stereo unspecified) | -0.095% |
| Cc1cccc(C)c1OCC(=O)NC(Cc1c[nH]c2ccccc12)C(=O)O (stereo unspecified) | -0.152% |
| COc1ccc(S(=O)(=O)N[C@@H]2CC[C@@H](CC(=O)N3CCC(Cc4ccccc4)CC3)O[C@@H]2CO)cc1 | 0.502% |
| O=C(Cc1ccccc1)N1CC2(C1)[C@H](c1ccccc1)[C@@H](CO)N2C(=O)c1cccnc1 | -0.085% |
| NC(c1ccccc1)c1csc(NC(=O)Nc2cccc(C(F)(F)F)c2)n1 (stereo unspecified) | -0.154% |
| CC(=O)N(C)C[C@@H]1Oc2ncc(C#Cc3ccccn3)cc2C(=O)N([C@@H](C)CO)C[C@@H]1C | 0.165% |
| Cc1cc(C)cc(N2C(=O)CSC2c2cccc([N+](=O)[O-])c2)c1 (stereo unspecified) | -0.058% |
| O=C(NCc1ccccc1)[C@H]1CCCN1C(=O)[C@H]1CCCN1C(=O)N1CCOCC1 | 0.083% |
| C[C@@H]1CCCCO[C@@H](CN(C)Cc2ccc(C(=O)O)cc2)[C@@H](C)CN([C@@H](C)CO)C(=O)c2cc(NC(=O)Nc3ccc(C(F)(F)F)cc3)ccc2O1 | 10.4% (active) |
| Cc1ccc(S(=O)(=O)Nc2ccc3c(c2)C(=O)N([C@H](C)CO)C[C@@H](C)[C@H](CN(C)S(=O)(=O)c2ccc(C)cc2)OCCCC[C@@H](C)O3)cc1 | 31.1% (active) |
| CN(C(=O)c1cc2c(=O)n3ccccc3nc2s1)C1CCCCC1 | -0.192% |
